Results: PubChem BioAssay (NCATS)
Inconclusive results are not listed. Activity calls are given as the source filed them. Calls come from the whole dose curve; as a rule, active = well fitted cell-killing curve with a large enough effect; inconclusive = small, poorly fitted or top-dose-only effect, or effect the other way; inactive = no such curve, though single readings can be large or run the other way.

Assay: Viability qHTS for spleen associated tyrosine kinase inhibitor (SYKi) drug resistant MV4-11 cells (AID 1963824); note: nearly all actives have a fitted effect of over 35% in size
Settings: SYKi-resistant MV4-11 viability, CellTiter-Glo, 72 h; series mostly up to 45 µM; viability, % of control: at the top concentration
How it was run: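 SYK-inhibitor-resistant MV4-11 AML cells were seeded at 500 per well onto compound and cultured 72 hours (37 °C, 5% CO2). CellTiter-Glo was then added, and after 10 min at room temperature, luminescence gave viability.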
Potency is the fitted concentration of half-maximal effect.

SMILES | Potency | viability, % of control
COC(=O)[C@]1(Cc2ccc(O)c(CC=C(C)C)c2)OC(=O)C(O)=C1c1ccc(O)cc1 | 8.93 µM (active) | 
Cn1cc(C2=C(c3cn(CCCSC(=N)N)c4ccccc34)C(=O)NC2=O)c2ccccc21 | 0.411 µM (active) | 
CC(C)n1nc(C#Cc2ccccc2)c2c(N)ncnc21 | 8.2 µM (active) | 
CC(=O)O[C@@H]1[C@@H](O)[C@H](C)O[C@@H](O[C@H]2[C@@H]3C=CO[C@@H](O[C@@H]4O[C@H](CO)[C@@H](O)[C@H](O)[C@H]4OC(C)=O)[C@@H]3[C@@]3(CO)O[C@@H]23)[C@@H]1OC(=O)/C=C/c1ccc(O)cc1 |  | 92.7% [at 17.3 µM] (inactive)
O=C1CCCC2=C1C(c1ccncc1Br)N=C(Nc1nc3ccccc3o1)N2 (centres undefined) | 18.4 µM (active) | 
Cc1cccc(N(C)C(=S)Oc2ccc3c(c2)CCC3)c1 | 18.4 µM (active) | 
CC(C)(O)/C=C/C(=O)[C@](C)(O)[C@H]1[C@H](O)C[C@@]2(C)[C@@H]3CC=C4[C@@H](C[C@H](O[C@@H]5O[C@H](CO)[C@@H](O)[C@H](O)[C@H]5O)C(=O)C4(C)C)[C@]3(C)C(=O)C[C@]12C | 6.11 µM (active) | 
CC(=O)OC1C(OC(=O)c2ccccc2)C2C(C)(C)CCC(OC(C)=O)C2(C)C23CCC(C)(C2)C(=O)CC13 (centres undefined) | 10 µM (active) | 
C=C1C[C@@]23CCC4[C@@](C)(CCC[C@@]4(C)C(=O)OC)C2CC[C@@H]1C3 (some centres undefined) | 6.4 µM (active) | 
CC(C)C[C@H](CC(=O)NO)C(=O)N[C@H](C(=O)N[C@@H](C)C(=O)NCCN)C(C)(C)C |  | 90.6% [at 9.25 µM] (inactive)
CC1=CC(=O)C2C(C)(C)CCC[C@]2(C)[C@H]1CC[C@H](C)CC(=O)O (some centres undefined) |  | 74.9% (inactive)
CC(=O)CC(=O)Nc1ccc(Cl)c(C(F)(F)F)c1 | 14.6 µM (active) | 
C[C@@H]1O[C@@H](O[C@H]2[C@H](O[C@H]3CO[C@@H](O[C@H]4CC[C@@]5(C)C(CC[C@]6(C)C5CC[C@]57OC[C@@]8(CC[C@](C)(CO)CC85)[C@H](O)C[C@]76C)C4(C)C)[C@H](O[C@@H]4O[C@H](CO)[C@@H](O)[C@H](O)[C@H]4O)[C@H]3O)O[C@H](CO)[C@@H](O)[C@@H]2O)[C@H](O)[C@H](O)[C@H]1O (some centres undefined) |  | 95% [at 9.25 µM] (inactive)
CC(C)(O)C(=O)N1CCN(c2ccc(C(F)(F)F)c(C3=C(c4c[nH]c5ccccc45)C(=O)NC3=O)c2)CC1 | 0.366 µM (active) | 
C[C@]12CCC[C@](C)(C(=O)O)C1CCC13C=C(CO)C(CCC12)C3 (some centres undefined) |  | 84.2% (inactive)
Cc1ccc(S(=O)(=O)NCc2ccc(C(=O)NCCN(Cc3ccccc3)C(C)C)cc2)cc1 | 14.6 µM (active) | 
FC(F)(F)c1ccc(/C=C/c2nc(COc3ccc(CCCCn4ccnn4)cc3)co2)cc1 | 0.0263 µM (active) | 
C=CC(C)(C)C12CC3C(=O)NC(Cc4cnc[nH]4)C(=O)N3C1Nc1ccccc12 (centres undefined) |  | 83% (inactive)
CCOC(=O)CCN(C(=O)c1ccc2c(c1)nc(CNc1ccc(C(=N)N)cc1)n2C)c1ccccn1 |  | 91% (inactive)
COC(=O)C1=CO[C@@H](O[C@@H]2O[C@H](CO)[C@@H](O)[C@H](O)[C@H]2O)[C@@H]2C(C)CC(=O)[C@]12O (some centres undefined) |  | 89% [at 17.3 µM] (inactive)

SMILES | Potency | viability, % of control
Cc1c(CN2CCN(C(=O)C(C)O)CC2)sc2c(N3CCOCC3)nc(-c3cnc(N)nc3)nc12 (centres undefined) | 0.366 µM (active) | 
C=C1C(O[C@@H]2O[C@H](CO)[C@@H](O)[C@H](O)[C@@H]2O)CC2C(C)(C)C(O)CCC2(C)C1CC/C(C)=C\CO (some centres undefined) |  | 86.7% [at 17.3 µM] (inactive)
O=c1cc(N2CCN(c3cccc(C(F)(F)F)c3)CC2)[nH]c(=O)n1C1CCCCC1 |  | 79.2% (inactive)
COc1cc(O)c2c(c1)C1(OC2=O)C(C)=CC(=O)C1O (centres undefined) | 16.4 µM (active) | 
CCCCC(=O)N1c2ccccc2NC2=C(C(=O)CCC2)C1c1ccccc1Cl (centres undefined) | 8.2 µM (active) | 
COc1ccc(C2OCC3C(c4cc(OC)c5c(c4)OCO5)OCC23)cc1OC (centres undefined) | 8.93 µM (active) | 
O=c1[nH]c2cccc(N3CCN(Cc4ccc(-c5ccccc5)cc4)CC3)c2o1 | 20.6 µM (active) | 
C=C1CC[C@@H]2[C@@](C)(CO[C@@H]3O[C@H](CO)[C@@H](O)[C@H](O)[C@H]3O)[C@H](O)CC[C@@]2(C)[C@@H]1CC/C(C)=C/CO[C@@H]1O[C@H](CO)[C@@H](O)[C@H](O)[C@H]1O |  | 90.2% [at 17.3 µM] (inactive)
CCCCNc1c(C(=O)OCC)c(C)nc2c1cnn2CC |  | 76.4% (inactive)
C[C@@H]1O[C@@H](O[C@H]2[C@H](O)[C@@H](O[C@@H]3O[C@H](CO)[C@@H](O)[C@H](O[C@@H]4O[C@H](CO)[C@@H](O)[C@H](O)[C@H]4O)[C@H]3O)[C@H](O[C@H]3CC[C@@]4(C)C(=CC[C@@H]5C4CC[C@@]4(C)C5C[C@@H]5OC6(CC[C@@](C)(CO[C@@H]7O[C@H](CO)[C@@H](O)[C@H](O)[C@H]7O)O6)[C@@H](C)[C@@H]54)C3)O[C@@H]2CO)[C@H](O)[C@H](O)[C@H]1O (some centres undefined) |  | 94.3% [at 9.25 µM] (inactive)
COc1ccccc1-c1nc(SCC(=O)Nc2ccc(C)c(C)c2)n[nH]1 | 16.4 µM (active) | 
CC1=C2C[C@H]3OC(=O)[C@H](O)[C@@]4(O)[C@@H](C)[C@@H](O)[C@H](O)C([C@@]2(C)[C@H](O)[C@@H](O)C1)[C@@]34C (some centres undefined) | 14.3 µM (active) | 
O=C1CCCC2=C1C(c1ncccc1Br)N=C(Nc1nc3ccccc3o1)N2 (centres undefined) | 2.59 µM (active) | 
CNCCC(c1cccs1)c1ccc(O)c2ccccc12 (centres undefined) | 14.6 µM (active) | 
N#Cc1ccc2c(c1)CCN(CCC1CCC(NC(=O)c3ccnc4ccccc34)CC1)C2 (centres undefined) | 10.3 µM (active) | 
CC1(C)CC(=O)C2=C(C1)NC(=S)NC2c1cccc(O)c1 (centres undefined) | 0.58 µM (active) | 
O=C1c2ccccc2-c2c(NCCc3ccccc3)c(=O)[nH]c3cccc1c23 | 23.1 µM (active) | 
Cc1nc2sccn2c(=O)c1CCN1CCC(=C(c2ccc(F)cc2)c2ccc(F)cc2)CC1 | 11.9 µM (active) | 
COc1ccc([C@@]2(O)c3c(ccc(CC=C(C)C)c3O)NC(=O)[C@@H]2OC)cc1 | 14.3 µM (active) | 
